Test results taken from PubChem BioAssay AID1619 (SRMLSC, 2009).
Among all 220,000 compounds or so, about 830 (0.38%) were called active.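 Rule for the calls: active = compound inhibiting the enzyme by more than half at any dose during confirmatory dose-response retesting; inconclusive = strong single-dose inhibitors picked by rank but not retested; inactive = the rest.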 The list is a sample of the results. Results with a measured potency or affinity are listed apart.

Target: Leucine aminopeptidase (Plasmodium falciparum (isolate 3D7)) (UniProt Q8IL11)
Sequence (Q8IL11 whole entry, looked up): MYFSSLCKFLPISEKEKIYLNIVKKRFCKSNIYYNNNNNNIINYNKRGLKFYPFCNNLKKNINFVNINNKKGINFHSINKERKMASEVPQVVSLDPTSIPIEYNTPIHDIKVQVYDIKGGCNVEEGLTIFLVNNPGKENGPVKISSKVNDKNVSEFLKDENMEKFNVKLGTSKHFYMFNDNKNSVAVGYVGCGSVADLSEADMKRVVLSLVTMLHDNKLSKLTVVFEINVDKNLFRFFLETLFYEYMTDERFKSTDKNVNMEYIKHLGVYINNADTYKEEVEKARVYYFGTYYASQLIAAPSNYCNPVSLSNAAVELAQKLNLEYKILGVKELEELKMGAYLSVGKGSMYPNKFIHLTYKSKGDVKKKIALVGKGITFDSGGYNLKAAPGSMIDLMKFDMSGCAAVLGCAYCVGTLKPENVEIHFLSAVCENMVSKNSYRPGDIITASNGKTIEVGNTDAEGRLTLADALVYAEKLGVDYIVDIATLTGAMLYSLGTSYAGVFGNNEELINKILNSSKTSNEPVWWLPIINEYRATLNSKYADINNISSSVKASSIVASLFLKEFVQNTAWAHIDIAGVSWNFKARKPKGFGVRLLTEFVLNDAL
Assay: P. falciparum M17LAP inhibitors, primary screen, biochemical, fluorogenic H-Leu-NHMec substrate, 1536-well (AID 1619);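 note: plate controls were full reaction with DMSO carrier for no effect and no enzyme background for full effect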
Conditions: recombinant M17LAP, H-Leu-NHMec fluorogenic kinetic assay; at 30 µM; hits give high values

inhibition, inactive:
CC(SC(=S)N1CCCC1)C(=O)O (stereo unspecified) -0.65%
O=C(OCCN1CCOCC1)C(c1ccccc1)c1ccccc1 -9.47%
FC(F)(F)c1nnc2ccc(NCn3nnc4ccccc43)nn12 22.6%
O=C(c1cnc2n(c1=O)CCS2)N(C1CCCCC1)C1CCCCC1 11.3%
CC(C)C(C)(C#N)NC(=O)CSc1nc2scc(-c3ccc(F)cc3)c2c(=O)n1Cc1ccccc1 (stereo unspecified) 11.3%
COc1cccc(F)c1C(C[N+](=O)[O-])c1c(N)n(C)c(=O)n(C)c1=O (stereo unspecified) 2.97%
N#CCOc1nc(N2CCCC2)nc(N2CCCC2)n1 1.35%
Cc1cc(OCC(=O)c2ccc(F)cc2)ccc1N1C(=O)CCC1=O -4.66%
O=C(/C=C/c1ccco1)Nc1ccccc1C(=O)O 27.5%
O=C(/C=C/c1ccco1)Nc1cccnc1Cl 5.61%
CCN(CC)S(=O)(=O)c1cccc(C(=O)N/N=C/c2ccccc2OCC(=O)O)c1 13.9%
COc1ccccc1NS(=O)(=O)c1cccc(C(=O)N/N=C/c2ccccc2OCC(=O)O)c1 16.5%
COCCOC(=O)c1c(C)oc2ccc(NS(=O)(=O)c3ccc(C)cc3)cc12 2.98%
O=C(O)c1cc(S(=O)(=O)Nc2ccc3oc(=O)sc3c2)ccc1O 51.1%
COCCOC(=O)c1c(C)oc2ccc(NS(=O)(=O)c3ccc(C(=O)O)cc3)cc12 32.9%
COc1ccc(S(=O)(=O)Nc2ccc3oc(C)c(C(=O)O)c3c2)cc1 6.21%
Cc1cc(C(=O)CN2C(=O)C(=O)N(Cc3ccccc3)C2=O)c(C)n1-c1ccc2c(c1)OCCO2 -11.2%
CC(C)c1nc(SCC(=O)Nc2c[nH]c(=O)[nH]c2=O)c2cnn(-c3ccccc3)c2n1 -6%
CC(=O)OCC(=O)Nc1ccccc1OC(F)F -2.65%
Cc1ccc(CNC(=O)C2CCCN(c3nc4ccsc4c(=O)s3)C2)cc1 (stereo unspecified) -6.15%
C#CCOCCOCCOCCNc1nc(N2CCN(C(=O)C([C@@H](C)CC)n3cc(C(N)CO)nn3)CC2)nc(N2CCN(C(=O)[C@H](CCC(=O)O)n3cc(C(N)CC(C)C)nn3)CC2)n1 (stereo partly specified) 2.95%
O=C(N=C1c2ccccc2CN1c1ccc(F)c(F)c1)c1cccnc1 3.87%
Cc1ccc(C(=O)Nc2c(C)cc(-c3ccc(Cl)cc3)oc2=O)cc1 2.9%
CC1(CCc2ccccc2)NC(=S)N(c2ccccc2)N1 (stereo unspecified) 10.2%
CCCCCCCC(=O)NNC(=O)c1ccc([N+](=O)[O-])cc1 1.27%
CCCCC(=O)NNC(=S)NC(=O)c1ccc([N+](=O)[O-])cc1 44.2%
CCCCC(=O)NNC(=S)NC(=O)c1ccc(C)cc1 59.8%
Cc1cccc(NC(=S)NNC(=O)c2cccc([N+](=O)[O-])c2)c1 3.9%
CCCCCC(=O)NNC(=S)NC(=O)c1ccccc1[N+](=O)[O-] 14.3%
CCCCC(=O)Nc1cccc(NC(=O)c2cccc([N+](=O)[O-])c2)c1 5.17%
CCCC(=O)Nc1ccc(C(=O)NNC(=O)c2cccc([N+](=O)[O-])c2)cc1 4.12%
O=C(CNC(=S)NC(=O)c1cccc([N+](=O)[O-])c1)c1ccccc1 -0.71%
O=C(CSc1nnc2sc3ccccc3n12)c1ccco1 -1.98%
O=C(CC1SC(=NCCc2ccccc2)N(/N=C/c2cccs2)C1=O)Nc1ccc(Cl)cc1 (stereo unspecified) -1.78%
c1ccc2c(-c3cc(C4CCNCC4)[nH]n3)cccc2c1 -3.07%
CCCc1cc(C(=O)NCc2ccco2)no1 -5.04%
COc1ccccc1CC(=O)NNC(=O)c1cccs1 -2.69%
O=C(CSc1nccc(=O)[nH]1)N1CCN(c2ccccc2)CC1 5.66%
CCOC(=O)COc1ccc(S(=O)(=O)Nc2ccc3c(c2)OCCO3)cc1 2.78%
Cc1cc(C)nc(NC(=O)CSc2nccc(C)n2)n1 5.87%
Cc1ccc(NC(=O)CSc2nc(O)cc(=O)n2C)cc1 7.3%
Cc1cc(=O)[nH]c(SCC(=O)Nc2ccc(C(=O)O)cc2)n1 8.39%
COC(=O)c1ccc(NC(=O)CSc2nc(C)cc(=O)[nH]2)cc1 35.4%
COc1ccc(NC(=O)CSc2nc(C)cc(C)n2)cc1 44%
COc1ccc(NC(=O)CSc2nc(C)cc(C(F)(F)F)n2)cc1 19%
COc1ccc2nc(NC(=O)CSc3nccc(C)n3)sc2c1 1.42%
Cn1c(SCC(=O)Nc2ccc(Br)cc2)nc(O)cc1=O 10.4%
Cc1cc(C)n(-c2nnc(C)n2N)n1 1.79%
COc1ccc(-c2ccn(-c3cccc(F)n3)n2)cc1 10.6%
O=C(N/N=C/c1ccc2c(c1)OCO2)C(=O)Nc1ccccc1 5.86%
CC(=O)c1ccccc1OCCn1nnc(-c2ccc(C)cc2)n1 12.1%
CCCOc1ccc(-c2c(C(=O)N/N=C/c3ccc(C)cc3)nnn2-c2nonc2N)cc1 -4.98%
CCOC(=O)C1=C(Nc2ccc(C)cc2)CC(C)(O)C(C(=O)OCC)C1c1ccccc1 (stereo unspecified) 0.02%
Cc1cc(C)nc(N2CCC(C(=O)Nc3nnc(C)s3)CC2)n1 1.03%
CC(C)(C)Nc1nc2cc([N+](=O)[O-])ccc2o1 2.86%
CCN(CC)c1ccc(NC(=O)CSc2nnc3nc(C)cc(C)n23)cc1 45.5%
Cc1cc(C)nc(SCC(=O)Nc2ccc(N3CCOCC3)cc2)n1 24.8%
Cc1nn(-c2nnc(C)c(=O)[nH]2)c(C)c1SCC(=O)Nc1ccc(C(C)C)cc1 63.3%
COc1ccc(NC(=O)CSc2c(C)n[nH]c2C)cc1 21.7%
Cc1nn(-c2nnc(C)c(=O)[nH]2)c(C)c1SCC(=O)Nc1ccc(F)cc1 46.2%
COc1ccc(NC(=O)CSc2ccc(C)cc2)cc1 -1.37%
